Measurements: PubChem BioAssay AID1159580 (chemical genetic matrix, 2015)
Hit rate of the full screen: of about 5,500 compounds, about 2,000 (36%) were called active. Not shown: some 18% with an inconclusive outcome. Rule as the data show it: active = normalized growth mostly below about 0.91 (no sharp cut-off); inconclusive = no clear call, values can overlap the other calls; inactive = mostly above about 0.92. The list shows a part of the results.

Assay: chemical genetic growth profiling, strain panel (AID 1159580);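 also: tested at 20 µM; growth read once vehicle control cultures reached saturation at 30 °C; 1 = growth at the plate median or of vehicle wells; lower values mean less growth of the strain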
Conditions: growth OD

Measured: normalized growth

O=C(O)[C@H](O)[C@@](O)(Cc1ccc(O)cc1)C(=O)O
inactive: S. cerevisiae deletion strains, locus YJR066W, strain TOR1, hits give low values 0.995 | S. cerevisiae deletion strains, locus YJR075W, strain HOC1, hits give low values 1.03 | S. cerevisiae deletion strains, locus YKL009W, strain mrt4, hits give low values 1.07 | S. cerevisiae deletion strains, locus YKL068W, hits give low values 1 | S. cerevisiae deletion strains, locus YKL085W, strain MDH1 (second series), hits give low values 1.02 | S. cerevisiae deletion strains, locus YKL085W, strain MDH1, hits give low values 1.02 | S. cerevisiae deletion strains, locus YKL160W, strain elf1, hits give low values 1.01 | S. cerevisiae deletion strains, locus YKL190W, strain CNB1, hits give low values 1.02 | S. cerevisiae deletion strains, locus YKR001C, strain vps1, hits give low values 1.02 | S. cerevisiae deletion strains, locus YKR026C, strain gcn3, hits give low values 1 | S. cerevisiae deletion strains, locus YKR091W, strain srl3, hits give low values 1 | S. cerevisiae deletion strains, locus YLL001W, strain dnm1, hits give low values 1.03 | S. cerevisiae deletion strains, locus YLL026W, hits give low values 1 | S. cerevisiae deletion strains, locus YLL041C, strain sdh2, hits give low values 1 | S. cerevisiae deletion strains, locus YLR027C, strain aat2, hits give low values 1.01 | S. cerevisiae deletion strains, locus YLR039C, strain RIC1, hits give low values 1.13 | S. cerevisiae deletion strains, locus YLR058C, strain SHM2, hits give low values 1.04 | S. cerevisiae deletion strains, locus YLR102C, strain apc9, hits give low values 0.994 | S. cerevisiae deletion strains, locus YLR113W, strain HOG1, hits give low values 1 | S. cerevisiae deletion strains, locus YLR221C, strain rsa3, hits give low values 1.03 | S. cerevisiae deletion strains, locus YLR258W, strain gsy2, hits give low values 1.01 | S. cerevisiae deletion strains, locus YLR262C, strain YPT6 (second series), hits give low values 1.03 | S. cerevisiae deletion strains, locus YLR268W, strain sec22, hits give low values 1.04 | S. cerevisiae deletion strains, locus YLR320W, strain mms22, hits give low values 1.03 | S. cerevisiae deletion strains, locus YLR330W, strain CHS5, hits give low values 1.02 | S. cerevisiae deletion strains, locus YLR342W, strain FKS1 (second series), hits give low values 1.09 | S. cerevisiae deletion strains, locus YLR342W, strain FKS1, hits give low values 1.01 | S. cerevisiae deletion strains, locus YLR357W, strain rsc2, hits give low values 1.01 | S. cerevisiae deletion strains, locus YLR370C, strain arc18, hits give low values 1.01 | S. cerevisiae deletion strains, locus YLR371W, strain rom2, hits give low values 1 | S. cerevisiae deletion strains, locus YLR384C, strain iki3, hits give low values 1.01 | S. cerevisiae deletion strains, locus YLR418C, strain cdc73, hits give low values 1.01 | S. cerevisiae deletion strains, locus YML016C, strain PPZ1, hits give low values 1.01 | S. cerevisiae deletion strains, locus YML032C, strain rad52, hits give low values 1.01 | S. cerevisiae deletion strains, locus YML120C, strain ndi1, hits give low values 1 | S. cerevisiae deletion strains, locus YML124C, strain tub3, hits give low values 1.01 | S. cerevisiae deletion strains, locus YMR058W, strain fet3, hits give low values 1.02 | S. cerevisiae deletion strains, locus YMR078C, strain ctf18, hits give low values 0.982 | S. cerevisiae deletion strains, locus YMR125W, strain sto1, hits give low values 1.01 | S. cerevisiae deletion strains, locus YMR129W, hits give low values 1.01 | S. cerevisiae deletion strains, locus YMR205C, strain PFK2, hits give low values 1.02 | S. cerevisiae deletion strains, locus YMR223W, strain ubp8, hits give low values 1.01 | S. cerevisiae deletion strains, locus YMR231W, strain pep5, hits give low values 0.998 | S. cerevisiae deletion strains, locus YMR263W, strain SAP30, hits give low values 1.02 | S. cerevisiae deletion strains, locus YMR307W, strain GAS1, hits give low values 1.04 | S. cerevisiae deletion strains, locus YNL067W, strain RPL9B, hits give low values 1.02 | S. cerevisiae deletion strains, locus YNL071W, strain lat1, hits give low values 1.01 | S. cerevisiae deletion strains, locus YNL153C, strain GIM3, hits give low values 1.02 | S. cerevisiae deletion strains, locus YNL183C, strain NPR1, hits give low values 1.01 | S. cerevisiae deletion strains, locus YNL209W, strain ssb2, hits give low values 1 | S. cerevisiae deletion strains, locus YNL233W, strain BNI4, hits give low values 1.04 | S. cerevisiae deletion strains, locus YNL248C, strain rpa49, hits give low values 1 | S. cerevisiae deletion strains, locus YNL250W, strain rad50, hits give low values 1.01 | S. cerevisiae deletion strains, locus YNL271C, strain bni1, hits give low values 1.01 | S. cerevisiae deletion strains, locus YNL298W, strain CLA4, hits give low values 0.987 | S. cerevisiae deletion strains, locus YNL307C, strain MCK1, hits give low values 0.987 | S. cerevisiae deletion strains, locus YNL322C, strain KRE1 (second series), hits give low values 1.01 | S. cerevisiae deletion strains, locus YNR049C, strain mso1, hits give low values 1 | S. cerevisiae deletion strains, locus YNR052C, strain pop2, hits give low values 0.995 | S. cerevisiae deletion strains, locus YOL006C, strain TOP1, hits give low values 1.25 | S. cerevisiae deletion strains, locus YOL012C, strain htz1 0.973 | S. cerevisiae deletion strains, locus YOL147C, strain pex11, hits give low values 1 | S. cerevisiae deletion strains, locus YOR001W, strain rrp6, hits give low values 0.986 | S. cerevisiae deletion strains, locus YOR061W, strain CKA2, hits give low values 1.04 | S. cerevisiae deletion strains, locus YOR069W, strain VPS5, hits give low values 1.01 | S. cerevisiae deletion strains, locus YOR070C, strain gyp1, hits give low values 1.02 | S. cerevisiae deletion strains, locus YOR080W, strain dia2, hits give low values 1.01 | S. cerevisiae deletion strains, locus YOR083W, strain WHI5, hits give low values 1.03 | S. cerevisiae deletion strains, locus YOR106W, strain vam3, hits give low values 1.01 | S. cerevisiae deletion strains, locus YOR136W, strain idh2, hits give low values 1.01 | S. cerevisiae deletion strains, locus YOR144C, strain elg1, hits give low values 1 | S. cerevisiae deletion strains, locus YOR184W, strain ser1, hits give low values 1.04 | S. cerevisiae deletion strains, locus YOR231W, strain MKK1, hits give low values 1.02 | S. cerevisiae deletion strains, locus YOR265W, strain rbl2, hits give low values 1 | S. cerevisiae deletion strains, locus YOR270C, strain vph1, hits give low values 1.05 | S. cerevisiae deletion strains, locus YOR290C, strain snf2, hits give low values 1.01 | S. cerevisiae deletion strains, locus YOR316C, strain cot1, hits give low values 1 | S. cerevisiae deletion strains, locus YPL051W, strain arl3, hits give low values 1.05 | S. cerevisiae deletion strains, locus YPL078C, strain atp4, hits give low values 1.01 | S. cerevisiae deletion strains, locus YPL106C, strain sse1, hits give low values 1.01 | S. cerevisiae deletion strains, locus YPL240C, strain hsp82, hits give low values 1.01 | S. cerevisiae deletion strains, locus YPL241C, strain CIN2, hits give low values 1.01 | S. cerevisiae deletion strains, locus YPL256C, strain CLN2, hits give low values 0.993 | S. cerevisiae deletion strains, locus YPR119W, strain clb2, hits give low values 1 | S. cerevisiae deletion strains, locus YPR141C, strain kar3, hits give low values 1 | S. cerevisiae deletion strains, locus YPR163C, strain tif3, hits give low values 0.992 | S. cerevisiae deletion strains, locus YPR167C, strain met16, hits give low values 1.01 | S. cerevisiae deletion strains, strain wtn01, hits give low values 1.02 | S. cerevisiae strains, strain wild type, hits give low values 1.03
